# Source: article PMC7819943, “Rice protein-binding microarrays: a tool to detect cis-acting elements near promoter regions in rice”
# The full ranking holds about 35,000 sequences; the median of “fluorescence intensity (a.u.)” is about 10,000, and the highest 2% start at about 52,000. The sample holds the highest values, similar sequences and a random draw of the others, so the mix is not that of the screen.
# Target: T1, OsWOX13 (Oryza sativa, UniProt Q5QMM3 1-267)
# T1 sequence: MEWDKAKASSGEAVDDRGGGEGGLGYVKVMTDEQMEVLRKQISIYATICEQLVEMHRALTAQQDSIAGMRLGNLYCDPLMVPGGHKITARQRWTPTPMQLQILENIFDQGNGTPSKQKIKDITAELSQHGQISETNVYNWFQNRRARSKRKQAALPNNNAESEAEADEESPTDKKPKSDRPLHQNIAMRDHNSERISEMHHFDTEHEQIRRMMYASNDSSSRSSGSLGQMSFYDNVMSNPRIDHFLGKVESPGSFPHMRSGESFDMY
# Test: protein-binding microarray (RPBM); PBS, 2% BSA, 51.3 ng/ul salmon testes DNA, 50 uM zinc acetate, 200 nM TF, 25 C, 1 h; high values mean tight binding
# Conditions: protein: recombinant; tags: N-terminal polyhistidine and DsRed monomer fusion (pET32a); label: CyDye5-dUTP incorporated in the synthesized complementary strand; 3' TTTTT single-stranded linker to array surface; dsDNA, one strand shown
# Method in brief: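 Transcription factors, each fused N-terminally to a polyhistidine tag and DsRed, were expressed in E. coli BL21-CodonPlus and purified on Ni–NTA. A custom Agilent array was made double-stranded by primer extension with Cy5-dUTP and blocked with 2% BSA. It was incubated with 200 nM protein in PBS, 2% BSA, salmon testes DNA and 50 µM zinc acetate at 25 °C for 1 h, then washed. The binding signal is per-feature fluorescence intensity (arbitrary units) read on an Axon 4000B scanner.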
row,Sequence,binding signal
1,CTAATTATAAACCTTAATCAGCTAAAATCCTAACCCATCACGGAGTCACCTAGTGCAG,3290 fluorescence intensity (a.u.)
2,TCATAATTAATTAGAAGTGGCTGCATGTGAGAATGTTTGGCGGAGTCACCTAGTGCAG,53800 fluorescence intensity (a.u.)
3,TTCATTAATTGATTATTACTAGTAGGGATGGTTGGTTCAACGGAGTCACCTAGTGCAG,30700 fluorescence intensity (a.u.)
4,TGTTAATTATGCCCTCGGTCCAATTGTGATATTCTGTTGACGGAGTCACCTAGTGCAG,38300 fluorescence intensity (a.u.)
5,TTGTTTGATTTGTTAGGGGTGGTAAGAGCAGCCTTGTATTCGGAGTCACCTAGTGCAG,21000 fluorescence intensity (a.u.)
6,ATAATTTGCTAATACTTAATTAATCACGTGTTAATGGATCCGGAGTCACCTAGTGCAG,36600 fluorescence intensity (a.u.)
7,ATATTATTTATAAATTGTGTGTGCAACTGACTTGTGGGCCCGGAGTCACCTAGTGCAG,3490 fluorescence intensity (a.u.)
8,CTAATTACTATCCATCATGTTTCTGTGGACGCGCGGCTCACGGAGTCACCTAGTGCAG,9700 fluorescence intensity (a.u.)
9,AAAATAAATTTGACTGTGAATATACGTTAACTGGTCATAGCGGAGTCACCTAGTGCAG,23100 fluorescence intensity (a.u.)
10,GATGTGACTGAAAAGTTGTATGTGTATGACAGGTTGATGTCGGAGTCACCTAGTGCAG,8260 fluorescence intensity (a.u.)
11,CATAATTGCTGATATTTTGTCTTTGGAGTTTGATCCATGGCGGAGTCACCTAGTGCAG,44200 fluorescence intensity (a.u.)
12,CTTAATTACAAATTTGAAATTAATTTGCTAGGTATGTTTACGGAGTCACCTAGTGCAG,63900 fluorescence intensity (a.u.)
13,TGATGATTGGTTTCTTGGCCAATGGTTTGGTTGTTGTTTTCGGAGTCACCTAGTGCAG,23100 fluorescence intensity (a.u.)
14,TTTGGATTGATCATGGTCATTTGTACTTTTGTAGTCTTTACGGAGTCACCTAGTGCAG,21500 fluorescence intensity (a.u.)
15,TTGATTGGGTCTGTGGTGGAACAGGACGATCATACATCACCGGAGTCACCTAGTGCAG,21000 fluorescence intensity (a.u.)
16,ATTTTGAAGTTCCTGTAAGTTGGACATATCTACTGGTTCCCGGAGTCACCTAGTGCAG,65500 fluorescence intensity (a.u.)
17,CATGACATCGTCATTGACCGTGTCATCGTCAAGATGGATGCGGAGTCACCTAGTGCAG,4420 fluorescence intensity (a.u.)
18,TCCAGTCCAATCAGCCCACCATAATTTGGGCCGGAATAAGCGGAGTCACCTAGTGCAG,17600 fluorescence intensity (a.u.)
19,ATTAAGTCTAATTAATCTGTTATTAGCAAATGTTTACTGTCGGAGTCACCTAGTGCAG,11100 fluorescence intensity (a.u.)
20,CAATACATAACAGACAAATTATCAAAATAGATTAAAGTTTCGGAGTCACCTAGTGCAG,4710 fluorescence intensity (a.u.)
21,TTAATTAGACTGACATGTGGGGTCCGCGTGGGTCCCACCACGGAGTCACCTAGTGCAG,20200 fluorescence intensity (a.u.)
22,CACCAATCACATTAATATGATAATTCATTCACCTACCTCGCGGAGTCACCTAGTGCAG,39700 fluorescence intensity (a.u.)
23,ATCAATCAATCAATCAATCAGCAAAGAGCATCCCAAACAACGGAGTCACCTAGTGCAG,33900 fluorescence intensity (a.u.)
